# Laboratory results reported in the supplement of paper PMC4466140.
# How the values were obtained:
# Assay in all cases: SPOT peptide array binding signal intensity (averaged, normalized) (arbitrary units (background-subtracted, floor 0; scale differs between SH3 domains)); higher = stronger binding of the SH3 domain to the peptide
# AgAbp1 = molecular target: AgAbp1
# Procedure, shortened: (§1)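 Four yeast species supplied the SH3 domains, which were expressed as GST fusions in E. coli BL21(DE3) and purified on glutathione Sepharose. Incubation with cellulose membranes carrying synthetic 15-mer peptides, cysteines exchanged for serines, ran overnight at 4°C at 10 μg/ml in TBS-based blocking buffer. Binding signal is reported as normalized, background-subtracted spot intensity averaged over replicates, in arbitrary units not shared between domains.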
# AgBbc1 = molecular target: AgBbc1
# Procedure, shortened: as §1
# AgBem1-D1 = molecular target: AgBem1-D1
# Procedure, shortened: as §1
# AgBzz1-D1 = molecular target: AgBzz1-D1
# Procedure, shortened: as §1
# AgBzz1-D2 = molecular target: AgBzz1-D2
# Procedure, shortened: as §1
# AgCyk3 = molecular target: AgCyk3
# Procedure, shortened: as §1
# AgFus1 = molecular target: AgFus1
# Procedure, shortened: as §1
# AgHof1 = molecular target: AgHof1
# Procedure, shortened: as §1
# AgHse1 = molecular target: AgHse1
# Procedure, shortened: as §1
# AgLsb1 = molecular target: AgLsb1
# Procedure, shortened: as §1
# AgLsb4 = molecular target: AgLsb4
# Procedure, shortened: as §1
# AgMyo5 = molecular target: AgMyo5
# Procedure, shortened: as §1
# AgNbp2 = molecular target: AgNbp2
# Procedure, shortened: as §1
# AgRvs167 = molecular target: AgRvs167
# Procedure, shortened: as §1
# AgSho1 = molecular target: AgSho1
# Procedure, shortened: as §1
# AgSla1-D1-D2 = molecular target: AgSla1-D1-D2
# Procedure, shortened: as §1
# AgSla1-D3 = molecular target: AgSla1-D3
# Procedure, shortened: as §1
# CaAbp1-D1 = molecular target: CaAbp1-D1
# Procedure, shortened: as §1
# CaAbp1-D2 = molecular target: CaAbp1-D2
# Procedure, shortened: as §1
# CaBbc1 = molecular target: CaBbc1
# Procedure, shortened: as §1
# CaBem1-D1 = molecular target: CaBem1-D1
# Procedure, shortened: as §1
# CaBzz1-D1 = molecular target: CaBzz1-D1
# Procedure, shortened: as §1
# CaBzz1-D2 = molecular target: CaBzz1-D2
# Procedure, shortened: as §1
# CaCyk3 = molecular target: CaCyk3
# Procedure, shortened: as §1
# CaFus1 = molecular target: CaFus1
# Procedure, shortened: as §1
# CaHof1 = molecular target: CaHof1
# Procedure, shortened: as §1
# CaHse1 = molecular target: CaHse1
# Procedure, shortened: as §1
# CaLsb1 = molecular target: CaLsb1
# Procedure, shortened: as §1
# CaLsb4 = molecular target: CaLsb4
# Procedure, shortened: as §1
# CaMyo5 = molecular target: CaMyo5
# Procedure, shortened: as §1
# CaNbp2 = molecular target: CaNbp2
# Procedure, shortened: as §1
# CaRvs167 = molecular target: CaRvs167
# Procedure, shortened: as §1
# CaRvs167-3 = molecular target: CaRvs167-3
# Procedure, shortened: as §1
# CaSho1 = molecular target: CaSho1
# Procedure, shortened: as §1
# CaSla1-D1-D2 = molecular target: CaSla1-D1-D2
# Procedure, shortened: as §1
# CaSla1-D3 = molecular target: CaSla1-D3
# Procedure, shortened: as §1
# ScAbp1 = molecular target: ScAbp1
# Procedure, shortened: as §1
# ScBbc1 = molecular target: ScBbc1
# Procedure, shortened: as §1
# ScBem1-D1 = molecular target: ScBem1-D1
# Procedure, shortened: as §1
# ScBzz1-D1 = molecular target: ScBzz1-D1
# Procedure, shortened: as §1
# ScBzz1-D2 = molecular target: ScBzz1-D2
# Procedure, shortened: as §1
# ScCyk3 = molecular target: ScCyk3
# Procedure, shortened: as §1
# ScFus1 = molecular target: ScFus1
# Procedure, shortened: as §1
# ScHof1 = molecular target: ScHof1
# Procedure, shortened: as §1
# ScHse1 = molecular target: ScHse1
# Procedure, shortened: as §1
# ScLsb1 = molecular target: ScLsb1
# Procedure, shortened: as §1
# ScLsb2 = molecular target: ScLsb2
# Procedure, shortened: as §1
# ScLsb3 = molecular target: ScLsb3
# Procedure, shortened: as §1
# ScLsb4 = molecular target: ScLsb4
# Procedure, shortened: as §1
# ScMyo3 = molecular target: ScMyo3
# Procedure, shortened: as §1
# ScMyo5 = molecular target: ScMyo5
# Procedure, shortened: as §1
# ScNbp2 = molecular target: ScNbp2
# Procedure, shortened: as §1
# ScPex13 = molecular target: ScPex13
# Procedure, shortened: as §1
# ScRvs167 = molecular target: ScRvs167
# Procedure, shortened: as §1
# ScSho1 = molecular target: ScSho1
# Procedure, shortened: as §1
# ScSla1-D1-D2 = molecular target: ScSla1-D1-D2
# Procedure, shortened: as §1
# ScSla1-D3 = molecular target: ScSla1-D3
# Procedure, shortened: as §1
# SpAbp1-D1 = molecular target: SpAbp1-D1
# Procedure, shortened: as §1
# SpBbc1 = molecular target: SpBbc1
# Procedure, shortened: as §1
# SpBzz1-D1 = molecular target: SpBzz1-D1
# Procedure, shortened: as §1
# SpBzz1-D2 = molecular target: SpBzz1-D2
# Procedure, shortened: as §1
# SpCyk3 = molecular target: SpCyk3
# Procedure, shortened: as §1
# SpHof1 = molecular target: SpHof1
# Procedure, shortened: as §1
# SpHof1-2 = molecular target: SpHof1-2
# Procedure, shortened: as §1
# SpHof1-3 = molecular target: SpHof1-3
# Procedure, shortened: as §1
# SpHse1 = molecular target: SpHse1
# Procedure, shortened: as §1
# SpLsb1 = molecular target: SpLsb1
# Procedure, shortened: as §1
# SpLsb4 = molecular target: SpLsb4
# Procedure, shortened: as §1
# SpMyo1 = molecular target: SpMyo1
# Procedure, shortened: as §1
# SpNbp2 = molecular target: SpNbp2
# Procedure, shortened: as §1
# SpPex13 = molecular target: SpPex13
# Procedure, shortened: as §1
# SpRvs167 = molecular target: SpRvs167
# Procedure, shortened: as §1
# SpSla1-D1-D2 = molecular target: SpSla1-D1-D2
# Procedure, shortened: as §1
# SpSla1-D3 = molecular target: SpSla1-D3
# Procedure, shortened: as §1
binder,measurement,setting,value
RMVRRRPLRVQFSAR,SPOT peptide array binding signal intensity,AgAbp1,341
same,SPOT peptide array binding signal intensity,AgBbc1,152
same,SPOT peptide array binding signal intensity,AgBem1-D1,477
same,SPOT peptide array binding signal intensity,AgBzz1-D1,102
same,SPOT peptide array binding signal intensity,AgBzz1-D2,93.5
same,SPOT peptide array binding signal intensity,AgCyk3,3
same,SPOT peptide array binding signal intensity,AgFus1,2500
same,SPOT peptide array binding signal intensity,AgHof1,44.8
same,SPOT peptide array binding signal intensity,AgHse1,1410
same,SPOT peptide array binding signal intensity,AgLsb1,16.5
same,SPOT peptide array binding signal intensity,AgLsb4,606
same,SPOT peptide array binding signal intensity,AgMyo5,2.5
same,SPOT peptide array binding signal intensity,AgNbp2,1110
same,SPOT peptide array binding signal intensity,AgRvs167,10.8
same,SPOT peptide array binding signal intensity,AgSho1,634
same,SPOT peptide array binding signal intensity,AgSla1-D1-D2,284
same,SPOT peptide array binding signal intensity,AgSla1-D3,28.2
same,SPOT peptide array binding signal intensity,CaAbp1-D1,820
same,SPOT peptide array binding signal intensity,CaAbp1-D2,810
same,SPOT peptide array binding signal intensity,CaBbc1,247
same,SPOT peptide array binding signal intensity,CaBem1-D1,495
same,SPOT peptide array binding signal intensity,CaBzz1-D1,202
same,SPOT peptide array binding signal intensity,CaBzz1-D2,245
same,SPOT peptide array binding signal intensity,CaCyk3,104
same,SPOT peptide array binding signal intensity,CaFus1,3490
same,SPOT peptide array binding signal intensity,CaHof1,2.5
same,SPOT peptide array binding signal intensity,CaHse1,464
same,SPOT peptide array binding signal intensity,CaLsb1,12.5
same,SPOT peptide array binding signal intensity,CaLsb4,1050
same,SPOT peptide array binding signal intensity,CaMyo5,58
same,SPOT peptide array binding signal intensity,CaNbp2,1470
same,SPOT peptide array binding signal intensity,CaRvs167,190
same,SPOT peptide array binding signal intensity,CaRvs167-3,216
same,SPOT peptide array binding signal intensity,CaSho1,1620
same,SPOT peptide array binding signal intensity,CaSla1-D1-D2,590
same,SPOT peptide array binding signal intensity,CaSla1-D3,700
same,SPOT peptide array binding signal intensity,ScAbp1,188
same,SPOT peptide array binding signal intensity,ScBbc1,90.2
same,SPOT peptide array binding signal intensity,ScBem1-D1,142
same,SPOT peptide array binding signal intensity,ScBzz1-D1,39.5
same,SPOT peptide array binding signal intensity,ScBzz1-D2,238
same,SPOT peptide array binding signal intensity,ScCyk3,81.5
same,SPOT peptide array binding signal intensity,ScFus1,1530
same,SPOT peptide array binding signal intensity,ScHof1,12
same,SPOT peptide array binding signal intensity,ScHse1,2920
same,SPOT peptide array binding signal intensity,ScLsb1,23.2
same,SPOT peptide array binding signal intensity,ScLsb2,14
same,SPOT peptide array binding signal intensity,ScLsb3,1400
same,SPOT peptide array binding signal intensity,ScLsb4,364
same,SPOT peptide array binding signal intensity,ScMyo3,16
same,SPOT peptide array binding signal intensity,ScMyo5,2
same,SPOT peptide array binding signal intensity,ScNbp2,1660
same,SPOT peptide array binding signal intensity,ScPex13,40
same,SPOT peptide array binding signal intensity,ScRvs167,164
same,SPOT peptide array binding signal intensity,ScSho1,1900
same,SPOT peptide array binding signal intensity,ScSla1-D1-D2,1030
same,SPOT peptide array binding signal intensity,ScSla1-D3,217
same,SPOT peptide array binding signal intensity,SpAbp1-D1,558
same,SPOT peptide array binding signal intensity,SpBbc1,38.8
same,SPOT peptide array binding signal intensity,SpBzz1-D1,224
same,SPOT peptide array binding signal intensity,SpBzz1-D2,30.5
same,SPOT peptide array binding signal intensity,SpCyk3,7
same,SPOT peptide array binding signal intensity,SpHof1,556
same,SPOT peptide array binding signal intensity,SpHof1-2,29.5
same,SPOT peptide array binding signal intensity,SpHof1-3,862
same,SPOT peptide array binding signal intensity,SpHse1,874
same,SPOT peptide array binding signal intensity,SpLsb1,21
same,SPOT peptide array binding signal intensity,SpLsb4,1330
same,SPOT peptide array binding signal intensity,SpMyo1,46.2
same,SPOT peptide array binding signal intensity,SpNbp2,1850
same,SPOT peptide array binding signal intensity,SpPex13,320
same,SPOT peptide array binding signal intensity,SpRvs167,66.2
same,SPOT peptide array binding signal intensity,SpSla1-D1-D2,15
same,SPOT peptide array binding signal intensity,SpSla1-D3,81
